Activity calls are given as the source filed them.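 Rule for the calls: active = primary screen active and over 50% activation in each of two duplicate runs; inactive = the rest.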

In this test the test system is transient receptor potential cation channel C4 beta (TRPC4), mouse. Kind of test: activators of mouse TRPC4 channel, confirmation, cell-based, second round, Fluo4, HEK293 TRPC4beta/mu-opioid, 1 µM (AID 2461). Particulars: Fluo4 calcium fluorescence, at 1 µM.
In the case of `Clc1ccc(OCC#CCN2CCCC2)cc1`, the result was inactive. For the molecule `CN(CCOc1ccc(C=C2C(=O)NC(=O)NC2=O)cc1)c1ccccn1`, the outcome was inactive. On to `CCN1CC2C3CCC(C)(O3)C2C1` (stereo unspecified), for which the outcome was inactive.

Consider `CC(C)CNc1c2c(nc3ccccc13)CCC2`, for which the result was inactive. In the case of `COC(=O)C1=C(c2cc3ccccc3s2)C[C@@H]2CC[C@H]1N2C(=O)NCCO`, the outcome was inactive. Regarding `Cc1ccc(-c2cc(-c3ccccc3)cc(-c3ccccc3)[n+]2-c2ccccc2)cc1`, the outcome was inactive. Consider `Nc1ccccc1-[n+]1c(-c2ccccc2)cc(-c2ccccc2)cc1-c1ccccc1`, for which the outcome was inactive.

Regarding `Clc1ccc2c(c1)C(c1ccccc1Cl)=NCc1nnc(N3CCN(CCOc4ccccc4)CC3)n1-2`, the result was inactive. As for `Cc1ccccc1CN1CCNCC1`, the outcome was inactive. For `CN1CCN(Cc2cc(=O)n3ccsc3n2)CC1`, the result was inactive. As to `CCC1=Nc2cc(C(=O)N3CCC4(CC3)OCCO4)ccc2Sc2ccc(Br)cc21`, the result was inactive. In the case of `CCCCN1C(=O)NC(=O)C2(Cc3c(nc4c(C)cccn4c3=O)N3CCc4ccccc4C32)C1=O` (stereo unspecified) it was “inactive”; in that of `C=CCOC(=O)C1=C(C)OC(N)=C(C#N)[C@@]12C(=O)N(CC(N)=O)c1ccccc12`, “inactive”; in that of `FC(F)(F)c1ccc(CN2CCNCC2)cc1`, “inactive”. With `Clc1ccc(N2CCNCC2)nn1`, the result was inactive. In the case of `O=[N+]([O-])c1ccc(N2CCNCC2)cc1N1CCCCCC1`, the result was inactive. For `C#CCN1C(=O)C2(C(C#N)=C(N)OC(C)=C2C(=O)OCc2ccccc2)c2ccccc21` (stereo unspecified), the outcome was inactive. As for `Cc1ccc(-c2nc(N(C)C3CCN(C)CC3)c3ccccc3n2)cc1`, the result was inactive. For the molecule `c1ccc2nc(OCCN3CC3)ccc2c1`, the result was inactive. `Cc1cc(OC(C)C(=O)NCc2ccncc2)c2c3c(c(=O)oc2c1)CCCC3` (stereo unspecified): the outcome was inactive. Consider `CCNCCNc1ccc([N+](=O)[O-])c2cccnc12`, for which the result was inactive. For `CN(C)CCn1cnc2ccccc21`, the result was inactive. In the case of `COC(=O)C(O)(c1ccc(NC(=S)NC(=O)c2ccc(Cl)cc2Cl)c(C)c1)C(F)(F)F` (stereo unspecified) it was “inactive”; in that of `COc1ccc(C(=O)C2CN(C)CC2c2ccc(Cl)cc2)cc1` (stereo unspecified), “inactive”. For the molecule `CC(Cc1ccccc1)NCC(=O)Nc1cc(N(C)C)nc2ccccc12` (stereo unspecified), the result was inactive.

On to `Nc1c([N+](=O)[O-])cc(F)c(N2CCNCC2)c1Br`, for which the result was inactive. With `Oc1c(Br)cc(Br)cc1CN1CCN(Cc2ccccc2)CC1`, the result was inactive.

`CCNc1cc(N2CCNCC2)ccc1[N+](=O)[O-]`: the result was inactive. Turning to `CCn1ccnc1CN1CCCC(C(=O)c2cccc(C(F)(F)F)c2)C1` (stereo unspecified), the result was inactive. Regarding `CCc1ccc(OCCCN=C(C)c2c(O)n(C)c(=O)n(C)c2=O)cc1`, the result was inactive. Regarding `Cc1cccc(N=Cc2c(O)n(-c3ccccc3C)c(=O)[nH]c2=O)c1`, the result was inactive.

(Values after PubChem BioAssay.)
